Compound activity (PubChem)
NIH3T3 tox = cytotoxic compounds in NIH 3T3 cells; NIH 3T3 viability, CellTiter-Glo ATP luminescence, 48-72 h; Potency, µM (doses to about 96.7 µM), actives largely listed as inhibitors; actives 4.3% (n = 94,000); further: nearly all actives have a fitted effect of over 55% in size
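ATP-dependent luminescence (CellTiter-Glo) served as the viability signal for NIH 3T3 cells treated with compound for 48 or 72 hr at 37 °C.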
NPR1 antag = antagonists of human natriuretic peptide receptor Npr1. P16066. HEK293 hNpr1 GloSensor cGMP, ANP-stimulated luminescence. Potency, µM (doses to about 46.3 µM), hits mostly inhibitors. actives 1.6% (n = 76,000). AID 1347048; calls by dose curve; further: nearly all actives have a fitted effect of over 60% in size
Target sequence (P16066 whole entry, looked up): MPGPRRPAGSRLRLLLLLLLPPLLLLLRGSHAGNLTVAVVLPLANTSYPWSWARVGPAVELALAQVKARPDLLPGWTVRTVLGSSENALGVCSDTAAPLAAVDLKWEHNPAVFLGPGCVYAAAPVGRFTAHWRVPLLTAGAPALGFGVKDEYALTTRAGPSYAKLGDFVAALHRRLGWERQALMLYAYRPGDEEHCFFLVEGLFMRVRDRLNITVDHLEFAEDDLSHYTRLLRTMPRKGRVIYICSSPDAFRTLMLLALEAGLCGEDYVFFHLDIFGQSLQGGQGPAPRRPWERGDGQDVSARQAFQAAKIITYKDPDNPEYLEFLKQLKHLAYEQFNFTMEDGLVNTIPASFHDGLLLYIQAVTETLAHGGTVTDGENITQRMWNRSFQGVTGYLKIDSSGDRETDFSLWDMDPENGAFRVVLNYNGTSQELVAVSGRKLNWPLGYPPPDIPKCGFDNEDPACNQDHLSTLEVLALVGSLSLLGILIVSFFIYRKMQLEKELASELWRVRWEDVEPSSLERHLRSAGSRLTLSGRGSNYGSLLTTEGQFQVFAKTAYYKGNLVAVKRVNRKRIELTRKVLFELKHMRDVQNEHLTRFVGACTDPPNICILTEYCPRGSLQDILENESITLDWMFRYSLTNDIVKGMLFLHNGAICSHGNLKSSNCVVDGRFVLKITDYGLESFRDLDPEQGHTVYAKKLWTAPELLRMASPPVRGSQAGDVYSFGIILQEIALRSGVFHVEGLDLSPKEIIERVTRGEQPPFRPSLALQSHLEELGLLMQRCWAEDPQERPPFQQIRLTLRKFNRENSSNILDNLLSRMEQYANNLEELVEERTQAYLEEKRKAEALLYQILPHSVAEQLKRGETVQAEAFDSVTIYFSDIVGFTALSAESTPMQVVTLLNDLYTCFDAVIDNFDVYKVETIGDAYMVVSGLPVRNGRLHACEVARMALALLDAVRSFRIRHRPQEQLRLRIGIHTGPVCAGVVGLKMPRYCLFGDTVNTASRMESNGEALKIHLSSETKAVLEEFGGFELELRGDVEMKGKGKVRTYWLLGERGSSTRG
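HEK293 cells stably expressing human Npr1 and cGMP GloSensor pGS-40F, loaded 2 h with 2% GloSensor reagent, given compound 30 min at room temperature. Luminescence read before and 20 min after 0.1 nM hNppA.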
HEK cytotox = cytotoxic compounds in HEK 293 cells; HEK 293 viability, ATP luminescence (CellTiter-Glo), 48-72 h; Potency, µM (highest dose often 115 µM), usual class: inhibitors; actives 6.6% (n = 94,000); further: nearly all actives have a fitted effect of over 60% in size
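Read-out: CellTiter-Glo ATP luminescence. Cells: HEK 293, 250 cells/well. Exposure: 48 or 72 hr, 37 degree Celsius.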
Luciferase inh = inhibitors of firefly (Photinus pyralis) luciferase; P08659; purified P. pyralis luciferase, luminescence, biochemical; Potency, µM (top dose mostly 115 µM), actives largely listed as inhibitors; actives 2.5% (n = 76,000); AID 1347043; further: nearly all actives have a fitted effect of over 65% in size
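Purified P. pyralis luciferase (10nM final) in 50mM Tris acetate pH 7.5, 10mM Mg acetate, 0.01% Tween-20, 0.05% BSA with 10uM D-luciferin and 10uM ATP. Compounds titrated qHTS. Luminescence imaged on CCD.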
Each line names hits and unclear results; the compound was inactive in the other large screens. Hits are enriched below; roughly 11% of the tested compounds scored in any of these assays. Unless noted, the call rests on the fitted dose curve; in most records, active means well fitted curve in the direction sought with a large enough effect; inconclusive means small, poorly fitted or top-dose-only effect, or another doubt; inactive means no such curve, though single readings can be large; an effect the other way counts as inactive or inconclusive.

Cc1ccc(C(=O)N2CCC(CCC(=O)N3CCCCC3)CC2)cc1	HEK cytotox inconclusive, Luciferase inh 28µM
O=C(Nc1cccc(C(F)(F)F)c1)N[C@H]1[C@H](O)[C@@H](Oc2ccccc2)[C@@H]2OC[C@H]1O2	NIH3T3 tox 79µM, HEK cytotox inconclusive
CC(=O)N1CCN(C[C@@H]2C=C(C)[C@H](Cc3nnc(-c4ccncc4)o3)C[C@H]2C(C)C)CC1	HEK cytotox inconclusive
CCOCc1nc(C2CCCN2S(=O)(=O)c2ccccc2C)no1 (stereo not given)	none (no result: NPR1 antag, Luciferase inh)
N#Cc1ccc2nc([C@H]3CCN(Cc4ccccc4)C3)[nH]c2c1	NIH3T3 tox 39.8µM, HEK cytotox 50.1µM, Luciferase inh inconclusive
COc1ccc(CN2CCC(N3Cc4cccn4C3=O)CC2)cc1	HEK cytotox inconclusive (no result: NPR1 antag, Luciferase inh)
O=C(CCc1c[nH]c2ccccc12)N1CCC[C@H](n2c(=O)n(CC3CC3)c3cccnc32)C1	NIH3T3 tox inconclusive, HEK cytotox 79µM
CCCCOC(=O)N1CCC(=O)N(C)C[C@H]2COc3cc(OC)ccc3[C@H]21	NIH3T3 tox inconclusive (no result: NPR1 antag, Luciferase inh)
O=C(NCCn1cccc1-c1nc(-c2ccccc2)no1)c1ccc(F)c(Cl)c1	NIH3T3 tox inconclusive, HEK cytotox 45µM
O=C(c1ccc2nnc(-c3cccc(OC(F)(F)F)c3)n2c1)N1CCCC1	NIH3T3 tox inconclusive (no result: NPR1 antag, Luciferase inh)
c1ccc(CN2CCC[C@H]2c2nc(-c3ccc(N4CCOCC4)nc3)no2)cc1	HEK cytotox 89µM
CN1C(=O)N(Cc2cccnc2)C(=O)C12CCN(Cc1cc3ccccc3o1)CC2	NPR1 antag inconclusive, HEK cytotox inconclusive
O=C(NCc1ccc(F)cc1)C1(CCO)CC12CCOCC2 (stereo not given)	none
Cc1nc(CCNC(=O)c2ccc(C(F)(F)F)cc2)no1	none
CN1CC2(CCN(C(=O)CC3CCCC3)CC2)CC1C(=O)N1CCOCC1 (stereo not given)	none (no result: NPR1 antag, Luciferase inh)
COc1ccc(-c2ccc(C(=O)NCc3cccc(F)c3)cc2)nn1	HEK cytotox inconclusive (no result: NPR1 antag, Luciferase inh)
CCCCN(C)C(=O)CCC1CCN(c2cc(NC3CC3)ncn2)CC1	NIH3T3 tox inconclusive, NPR1 antag 18µM, HEK cytotox 32µM
Clc1ccc(-c2cnc([C@@H]3COCCN3Cc3ccccc3)[nH]2)cc1	NIH3T3 tox inconclusive, NPR1 antag inconclusive, HEK cytotox 89µM
CC(C)(Oc1nn(Cc2cccc(Cl)c2)c2ccccc12)C(=O)N1CCOCC1	NIH3T3 tox inconclusive, NPR1 antag inconclusive, HEK cytotox 89.1µM
O=C(NC1CCCN(c2ccc3nnc(-c4ccccc4)n3n2)C1)c1ccc(F)cc1 (stereo not given)	none (no result: NPR1 antag, Luciferase inh)
Clc1cccc(-c2ccc(CNc3ncncn3)o2)c1	NIH3T3 tox inconclusive, NPR1 antag inconclusive, HEK cytotox 32µM, Luciferase inh inconclusive
CC(C)Cn1c(=O)c(C(=O)NCC(F)F)nc2cccnc21	none (no result: NPR1 antag, Luciferase inh)
COc1ccc(-c2cc(-c3ccc4c(c3)C(=O)NC4)cn3cncc23)cc1	NIH3T3 tox inconclusive, HEK cytotox inconclusive
COc1ccc(CNC(=O)C[C@@H]2C[C@@H](C(C)C)[C@H](CNC(C)=O)C=C2C)cc1	NIH3T3 tox 100µM, HEK cytotox inconclusive
COc1ccccc1-c1cccc(CN)c1	NIH3T3 tox 126µM, HEK cytotox 100µM (no result: NPR1 antag, Luciferase inh)
COc1ccc(C(=O)N[C@@H]2CCC[C@@H]2C(=O)NCCCc2ccccc2)cc1	none
OCc1cccc(-c2ccc3ncc(Nc4cccnc4)n3n2)c1	NIH3T3 tox inconclusive
O=S(=O)(Cc1ccccc1F)N1CCCC(Cc2noc(C3CC3)n2)C1 (stereo not given)	none
Cc1ccccc1-c1nccn2c(C3CN(Cc4ccc(O)cc4)C3)ncc12	NIH3T3 tox 79µM, HEK cytotox inconclusive
Cc1nn(-c2ccccc2[N+](=O)[O-])c(C)c1[C@@H]1C=C[C@@H](NCc2ccc(F)cc2)C1	NIH3T3 tox 89.1µM, HEK cytotox 100µM, Luciferase inh inconclusive
CC(C)c1nc2c(c(-c3ccc(O)cc3)n1)CN(Cc1ccc(OC(F)(F)F)cc1)CC2	NIH3T3 tox 22µM, HEK cytotox 22µM
Cc1cc(OCCN(C)C)c(C)c2c1CC[C@@H]([C@H](C)C(=O)NCc1cccs1)C2	NIH3T3 tox 63.1µM, HEK cytotox 56.2µM
Cc1ccc(-n2nc(C)c([C@H]3C=C[C@@H](OC(=O)Nc4cccc(F)c4)C3)c2C)cc1Cl	NIH3T3 tox inconclusive, HEK cytotox inconclusive
O=C(NCc1ccccc1)N[C@H]1CO[C@H]2[C@@H]1OC[C@@H]2n1nnnc1Oc1ccc(-n2ccnc2)cc1	none
CN(C)S(=O)(=O)N(C)C1CCc2nn(CC3CC3)c(=O)n2CC1 (stereo not given)	none (no result: NPR1 antag, Luciferase inh)
CC1=C[C@@H](CN2CCN(c3ccccc3)CC2)[C@H](C(C)C)C[C@H]1Cc1nnc(-c2cncn2C)o1	NIH3T3 tox inconclusive, HEK cytotox 35.5µM
O[C@@H]1CN(Cc2ccc(-n3cccn3)cc2)CC[C@H]1c1ccc(F)cc1	NPR1 antag inconclusive, HEK cytotox 40µM
CN(Cc1cc(C[C@@H]2C[C@H](NCc3ccccn3)C2(C)C)no1)c1ccccc1	NIH3T3 tox 79µM, HEK cytotox 56µM
COCc1nc2nc(-c3ccccc3)c(Nc3ccc(F)cc3)cc2n1C	NIH3T3 tox inconclusive, HEK cytotox inconclusive
CC(=O)Nc1ccccc1-c1c(C)nn2c1N(CCC(C)C)CCC2	NIH3T3 tox inconclusive, HEK cytotox inconclusive
CCC(=O)N1Cc2ccccc2CC2(CCCN(Cc3ccc(O)cc3)C2)C1 (stereo not given)	none (no result: NPR1 antag, Luciferase inh)
Cc1csc(NC(=O)c2cnc3c(c2)N(C(=O)CCc2ccccc2)CCC3)n1	NIH3T3 tox 89.1µM, HEK cytotox inconclusive
O=C(Nc1cccc(C(F)(F)F)c1)c1nc2c(o1)CCN(Cc1cnc[nH]1)CC2	NIH3T3 tox inconclusive, HEK cytotox inconclusive, Luciferase inh 40µM
C[S+](=O)([O-])N1CCC(c2nnc3n2C(C(=O)NCc2ccccc2Cl)CC3)CC1 (stereo not given)	none (no result: NPR1 antag, Luciferase inh)
OCc1ccc(-c2cc(-c3ccncc3)c3cncn3c2)cc1	NIH3T3 tox 40µM, HEK cytotox inconclusive
COc1ccccc1-n1c(=O)c(C(=O)N2CCN(C(=O)c3ccc(Cl)nc3)CC2)nc2cccnc21	none (no result: NPR1 antag, Luciferase inh)
Cc1cc(=O)n(CC(=O)Nc2ccc(F)cc2)c(N(C)Cc2ccccc2)n1	NIH3T3 tox inconclusive, HEK cytotox inconclusive
CNC(=O)c1cc(C2CC2)nc2c1c(C1CCCN1C(=O)c1ccncc1)nn2C (stereo not given)	none (no result: NPR1 antag, Luciferase inh)
COc1ccc(C(=O)NC2CCN(Cc3cccc(-c4ccc(SC)cc4)c3)CC2)cc1	none (no result: NPR1 antag, Luciferase inh)
